# Only a selection was taken, and hits are over-represented in it overall.
# CBX7 inh: blocks human CBX7 binding to H3K27me3 peptide; O95931; AlphaScreen His6-CBX7 / biotin-H3K27me3 peptide binding; active compounds read low; normalised signal (fraction of DMSO) (no concentration beside the values); 66,000 tested, 1.1% active; in the data active = normalised signal below about 0.5
# Target sequence (O95931 whole entry, looked up): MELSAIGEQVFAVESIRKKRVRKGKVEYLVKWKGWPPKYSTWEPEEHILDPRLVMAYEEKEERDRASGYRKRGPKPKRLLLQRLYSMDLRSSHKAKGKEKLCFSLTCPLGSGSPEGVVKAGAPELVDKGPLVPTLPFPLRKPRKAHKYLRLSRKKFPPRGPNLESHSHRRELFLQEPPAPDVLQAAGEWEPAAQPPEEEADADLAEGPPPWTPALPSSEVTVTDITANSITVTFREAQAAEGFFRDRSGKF
# Hits are given with their value; i = inactive; ! = not active in a repeat.
SMILES,CBX7 inh
O=[N+]([O-])c1ccc(-c2cn(-c3ccccc3NCc3ccccc3)cn2)o1,0.483
COc1ccccc1OCCCCCCc1c(C)n[nH]c1C,0.498
COc1ccc(CN2C(=O)Cn3cccc3C2C(=O)NC2CCCC2)cc1 (stereo not given),i
CCCCCCCNC(=O)CC(C(=O)N1CCc2ccccc21)n1ccnc1 (stereo not given),i
COc1ccc(C(=O)c2cn(Cc3ccc(Cl)cc3)c3ccccc3c2=O)cc1,i
COc1ccccc1NC(=O)C1c2cc(OC)c(OC)cc2C(=O)N2CCc3ccccc3C12 (stereo not given),i
CC(C)c1ccc2oc(-c3ccc(NC(=O)c4ccc(Cl)cc4)cc3)nc2c1,i
CC(C)OC(=O)CC1CC(c2ccccc2)N(Cc2ccccc2)CC1(C)O (stereo not given),i
CCc1ccccc1NC(=O)CCCN1C(=O)c2cccnc2C1=O,i
CCOC(=O)c1cnc2c(C)cc(C)cc2c1Nc1ccc(N(C)C)cc1,0.326
CCOC(=O)c1cnc2c(C)cc(C)cc2c1Nc1ccc(C)cc1,i
CC(=O)N1CCc2cc(S(=O)(=O)NCCC(=O)NC3CCN(Cc4ccccc4)CC3)ccc21,i
Cn1c(SCCCN2CCN(c3cccc(Cl)c3)CC2)nnc1-c1ccccc1,i
O=C(Nc1cccc(C(F)(F)F)c1)c1cc2n(n1)C(C(F)(F)F)CC(c1ccc3c(c1)OCO3)N2 (stereo not given),i
COc1ccccc1OCc1nc(C#N)c(N2CCN(c3ccccc3)CC2)o1,i
CCCCOc1ccc(C(=O)N(Cc2ccc(CC)cc2)C2CCS(=O)(=O)C2)cc1 (stereo not given),i
O=C1c2ccccc2C(Nc2ccccn2)N1Cc1ccccc1 (stereo not given),i
CCc1ccc(NC(=O)CSc2nccn2-c2cccc(Cl)c2)cc1,0.431
Clc1ccc(-c2nc3cccnc3nc2-c2ccc(Cl)cc2)cc1,i
Brc1ccc2[nH]c3c(c2c1)CCCC3NCc1ccccc1 (stereo not given),i
Cc1ccc(Nc2nc(-c3ccc(C)c(C)c3)cs2)cc1,0.45
O=C(O)c1c[nH]c2ccc(S(=O)(=O)NCc3ccc4c(c3)OCO4)cc2c1=O,0.48
Cc1ccc(C)c(-c2csc(Nc3ccc(C)c(Cl)c3)n2)c1,0.37!
CC(=O)NCCNC(=O)CCc1nc2sc3c(c2c(=O)[nH]1)CCCC3,i
CCCCN(C)S(=O)(=O)c1ccc(C(=O)Nc2nc(-c3ccccn3)cs2)cc1,0.0979
SMILES,CBX7 inh
Cc1ccc(Nc2nc(-c3ccc(Cl)cc3)cs2)cc1C,i
CCCCN(CC)S(=O)(=O)c1ccc(C(=O)Nc2nnc(COC)o2)cc1,0.062
Cc1ccccc1OCCn1c(=N)n(CC(C)C)c2ccccc21,i
Cc1ccc(NC(=O)CCCN2C(=O)c3cccnc3C2=O)cc1F,i
CC(=O)Nc1nc(C)c(-c2csc(Nc3ccc(Br)cc3)n2)s1,i
CCC1Oc2ccc(C)cc2N(CC(=O)NCc2cc(Br)ccc2OC)C1=O (stereo not given),i
COc1ccc(-c2csc(Nc3ccc(C)c(Cl)c3)n2)cc1F,0.39!
COc1ccc(-c2[nH]ncc2-c2ccc(Br)cc2)c(O)c1,i
CCCN1C(=O)CN(C2CCC(C)CC2)C(=O)C1c1ccc(C)cc1 (stereo not given),i
N#Cc1nc(COc2ccccc2Cl)oc1N1CCCCCC1,i
CN(C1CCCCC1)S(=O)(=O)c1ccc(C(=O)Nc2nc(-c3ccncc3)cs2)cc1,i
CCOc1ccc2nc(N3CCCC(C(=O)Nc4ccccc4C(=O)OC)C3)sc2c1 (stereo not given),i
Cc1ccc(NC(=O)c2cc(-c3ccc(C)c(C)c3)nc3c(Cl)cccc23)cc1C,i
CCOc1ccc(S(=O)(=O)c2cn(Cc3cccc(C)c3)c3ccc(OCC)cc3c2=O)cc1,i
CC1(C(=O)NC2CCCCC2)CCC(=O)N1Cc1ccccc1 (stereo not given),i
CC(=O)Nc1ccc(Nc2nc(-c3sc(NC(C)=O)nc3C)cs2)cc1,i
COc1ccc(CN2C(=O)c3cccnc3C2Nc2ccc(OC)cc2)cc1 (stereo not given),0.017
COc1ccc(-n2ccnc2SCC(=O)Nc2ccc(Cl)cc2)cc1,i
Cc1ccc(-n2c3c(cc(C(=O)N4CCOCC4)c2=O)C(=O)CC(C)(C)C3)cc1,i
O=C(Nc1ccc(-c2nc3ncccc3o2)cc1)c1ccc(-c2ccc(Cl)cc2)o1,i
CCCCOc1ccc(-c2nc3c(C(=O)OC)c[nH]n3c2NC2CCCCCC2)cc1,0.21
O=C(CCCN1C(=O)c2cccnc2C1=O)N1CCN(c2ccccc2F)CC1,0.34
COc1ccc(-c2nc(-c3cccc4ccccc34)[nH]c2-c2ccc(OC)cc2)cc1,i
Cn1c(SCC(=O)Nc2ccc(F)cc2F)nnc1-c1cccnc1,i
CC(C)CCNC(=O)Cc1ccc(NC2=NC3CS(=O)(=O)CC3S2)cc1 (stereo not given),i
SMILES,CBX7 inh
Cc1sc2ncn(CC(=O)Nc3ccccc3C(F)(F)F)c(=O)c2c1C,i
COc1ccc(-c2cc(C(=O)NCc3ccc(C)cc3)c3ccccc3n2)cc1OC,i
Cc1sc2ncn(CC(=O)NCC(=O)N(C)C3CCCCC3)c(=O)c2c1C,i
CCOc1cc(O)c(-c2n[nH]c(C)c2Oc2ccccc2)cc1CC,i
O=c1c2cccnc2n(Cc2cccc(F)c2)c(=O)n1CCc1c[nH]c2ccccc12,i
CC(C)OCCCNC(=O)c1cc(Nc2ccc(C(C)C)cc2)nc2ccccc12,i
CCOC(=O)C1CCCc2c1[nH]c1c(C(=O)NCc3ccc(OC)cc3)cccc21 (stereo not given),i
COC(=O)c1c[nH]n2c(NC3CCCC3)c(-c3cccc(Br)c3)nc12,i
COC(=O)c1ccc(NC(=O)CC2Sc3ccccc3NC2=O)cc1 (stereo not given),i
CCOC(=O)c1cnc2c(C)cc(C)cc2c1Nc1ccc(OCC)cc1,i
COC(=O)c1ccc(Nc2nc(-c3ccccc3)c3cc(Cl)ccc3n2)cc1,i
COc1ccc(NC(=O)Cn2cc(S(=O)(=O)c3ccccc3)c(=O)c3ccccc32)cc1,i
COc1cccc(-n2cc(-c3ccc4c(c3)OCO4)[nH]c2=O)c1,i
Cc1nc(N2CCCCC2)c2c(C)c(C(=O)N3CCC(C)CC3)sc2n1,i
N#Cc1c(-c2ccccc2)nc(N2CCCCCC2)[nH]c1=O,i
Cc1oc(-c2cccc(Br)c2)nc1CN1CCC(C(=O)NCCCN2CCOCC2)CC1,i
Cc1ccc(-n2ncc3c(NCc4ccccn4)ncnc32)c(C)c1,0.119
Cc1ccc(-n2cc(C(=O)Nc3nc4c(C)cccc4s3)c3ccccc3c2=O)cc1C,i
COc1ccc(-c2nc(-c3ccccc3)c(-c3ccc(Cl)cc3)[nH]2)cc1,i
Nc1nc2ccc(C(=O)NC3CCC(C(=O)O)CC3)cc2s1 (stereo not given),i
CCC(C(=O)N1CCOCC1)n1c(C(=O)OC)cc2sc(Cl)cc21 (stereo not given),i
Cc1ccccc1OCc1nc(C#N)c(N2CCN(c3ccccc3)CC2)o1,0.42
N#Cc1nc(COc2ccc(Cl)cc2)oc1N1CCCCCC1,0.37
Cc1c(C(=O)NCc2ccccc2)oc2ccc(S(=O)(=O)N3CCC4(CC3)OCCO4)cc12,i
Cc1ccc2c(c1)N(CCCC(=O)NCc1ccccn1)C(=O)CO2,i
O=C(NCCCn1ccnc1)C(O)(c1ccccc1)c1ccccc1,i
COc1ccccc1OCCCCc1c(C)n[nH]c1C,i
Nc1nonc1-n1nnc(C(=O)O)c1CSc1nc2ccccc2o1,0.018
CCN(CCCNC(=O)CC(C(=O)N1CCc2ccccc21)n1ccnc1)c1cccc(C)c1 (stereo not given),0.225

# From PubChem BioAssay
